Compounds with a hit are over-represented: about 10% of the library has one in this group of screens.
L major viab = Leishmania major promastigote growth inhibition, primary screen; Leishmania major promastigotes, resazurin fluorescence viability; inhibition, % at 10 µM; hit rate 9% among 200,000; AID 1063, 2008; in the data active = inhibition above about 50%;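 note: promastigotes grown with compound for 44 hours at 28 °C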
bCat KO growth = primary screen for growth suppressors in beta-catenin knockout HCT116 cells (colon tumor, human). HCT116 beta-catenin knockout viability, CellTiter-Glo, 60 h; stronger effect = lower value. viability, % at 10 µM. hit rate 1.5% among 140,000. AID 818, 2007;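 active = viability at or under a set limit, the compound median less 4 SD, cut at about 6% in these data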
ROMK mod = ROMK potassium channel modulators, primary screen, cell-based, thallium flux, MLSMR library; ATP-sensitive inward rectifier potassium channel 1 (Homo sapiens), P48048; Tet-inducible ROMK, thallium flux fluorescence; actives lie on both sides; B-score at 10 µM; hit rate 2% among 130,000;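 active = signal ratio slope over the read window, or its plate-corrected B-score, at least 3 SD from the plate mean, either direction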;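 note: B-score of the F/F0 ratio slope over 7 to 12 s after thallium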
p97 inhibitor = inhibitors of human p97 ATPase, primary screen, biochemical. Transitional endoplasmic reticulum ATPase (Homo sapiens), P55072. recombinant p97 ATPase, Kinase-Glo ATP luminescence, 3 h. inhibition, % at 8 µM. hit rate 0.42% among 220,000. AID 1481, 2009; in the data active = inhibition above about 15%
Target sequence (P55072 whole entry, looked up): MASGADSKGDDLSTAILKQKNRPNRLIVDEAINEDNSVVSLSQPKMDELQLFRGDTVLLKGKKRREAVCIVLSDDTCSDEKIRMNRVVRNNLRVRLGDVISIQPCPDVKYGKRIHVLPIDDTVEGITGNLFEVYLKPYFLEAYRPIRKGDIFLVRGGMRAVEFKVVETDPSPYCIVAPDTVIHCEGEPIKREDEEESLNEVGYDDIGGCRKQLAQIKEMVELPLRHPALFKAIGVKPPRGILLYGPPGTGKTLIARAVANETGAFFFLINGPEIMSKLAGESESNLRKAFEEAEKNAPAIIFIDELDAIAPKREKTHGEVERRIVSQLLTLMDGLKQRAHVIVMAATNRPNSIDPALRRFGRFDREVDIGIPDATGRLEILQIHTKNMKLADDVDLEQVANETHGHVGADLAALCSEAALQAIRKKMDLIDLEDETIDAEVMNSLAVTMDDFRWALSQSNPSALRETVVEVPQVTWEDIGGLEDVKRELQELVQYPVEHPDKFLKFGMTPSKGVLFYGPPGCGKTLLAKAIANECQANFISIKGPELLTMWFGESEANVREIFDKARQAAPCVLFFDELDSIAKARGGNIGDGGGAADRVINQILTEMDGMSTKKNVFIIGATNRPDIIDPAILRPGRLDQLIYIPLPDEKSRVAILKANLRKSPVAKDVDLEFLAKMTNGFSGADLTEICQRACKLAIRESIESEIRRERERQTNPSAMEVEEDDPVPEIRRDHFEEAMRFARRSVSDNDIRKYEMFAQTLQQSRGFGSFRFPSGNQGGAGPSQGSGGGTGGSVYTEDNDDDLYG
PTEN del growth = growth suppression of PTEN-null HCT116, primary screen, cell-based, CellTiter-Glo; viability, % at 10 µM; hit rate 1.2% among 140,000; HCT116 PTEN-null viability, 60 h; stronger effect = lower value;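 active = viability at or below a set limit, 4 SD under the median of all tested compounds, cut at about 3.7% in these data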;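 note: PTEN knockout HCT116 line with beta catenin targeted HCT116 as companion control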
Insulin prom inh = inhibitors of insulin promoter-driven GFP, primary screen, imaging, TRM-6 cells (human fetal islet line), eGFP reporter, cell count; inhibition, % at 2 µM; AID 1273, 2008; reporter expression induced with tamoxifen; hit rate 0.9% among 130,000;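 active = inhibition above the mean plus 3 SD, with well images judged a real hit on visual review, cut at about 60% in these data, passing the limit was not always enough; inconclusive = inhibition over the cutoff but images rejected on review; inactive = inhibition not above the cutoff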
ROMK retest = ROMK channel modulator hit retest, confirmation, cell-based, thallium flux, duplicate, resupplied hits; fluorescence ratio; stronger effect = lower value; normalized thallium flux (F/F0 slope) at 10 µM; shares compounds with ROMK mod; hit rate 54% among 3,000;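 active = Flux at 10 µM at least 3 SD below or above vehicle control mean in one or both replicates; inconclusive = no clear call, values can overlap the other calls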
Of the large screens only hits and unclear results are named; the others gave an inactive call (follow-up assays come after a bar, where shown).

O=C(CSc1nnc(-c2ccco2)o1)c1ccc(F)c(F)c1	none (no result: ROMK mod, Insulin prom inh)
CC(C)C(=O)Nc1ccc(Br)cc1Cl	none (no result: bCat KO growth, PTEN del growth, Insulin prom inh)
COC(=O)C1CCN(C(=O)COC(=O)c2n[nH]c3ccccc23)CC1	none (no result: Insulin prom inh) | ROMK retest inactive
CCC(C)c1ccc(NC(=O)COC(=O)c2nc3nccc(C)n3n2)cc1 (centres undefined)	none (no result: bCat KO growth, PTEN del growth)
O=C(Nc1cccc(S(=O)(=O)N2CCCCCC2)c1)c1ccc2c(c1)OCO2	ROMK mod -3.57 | ROMK retest inactive
COc1cc(NC(=O)CN2CCN(c3ccccc3O)CC2)c(C)cc1[N+](=O)[O-]	ROMK mod -4.4 | ROMK retest 0.049
COc1ccc2[nH]c(CN3CCN(C(C)C)C(CCO)C3)c(C)c2c1 (centres undefined)	ROMK mod -7.8 (no result: bCat KO growth, PTEN del growth, Insulin prom inh) | ROMK retest inactive
COc1cc(OCC(N)=O)cc(OC)c1OC	none (no result: Insulin prom inh)
Cc1ccccc1N/C=C/C(=C(C#N)C#N)N(C)C	none (no result: ROMK mod)
COc1ccccc1-c1coc2cc(OC(=O)/C=C/c3ccccc3)ccc2c1=O	none (no result: ROMK mod)
CCOC(=O)N1CCC(N(CCN(C)C)C(=S)Nc2cccc(SC)c2)CC1	none (no result: bCat KO growth, PTEN del growth)
COc1cccc(N2CC(O)=C(c3nc4ccccc4s3)C2=N)c1	ROMK mod 3.3 (no result: bCat KO growth, PTEN del growth, Insulin prom inh) | ROMK retest inconclusive
CC(C)CC(=O)/C(=C\c1ccc(Cl)cc1Cl)n1cncn1	L major viab 100, bCat KO growth 1.6, ROMK mod -7.1, PTEN del growth 1.3 | ROMK retest 0.046
Cc1ccc(Oc2c(C(N)=O)cc([N+](=O)[O-])cc2[N+](=O)[O-])cc1	ROMK mod -2.3 | ROMK retest 0.035
CC(C)(C)Nc1nc(Cl)nc(NCc2ccccc2)n1	ROMK mod -8.46 (no result: L major viab, bCat KO growth, PTEN del growth, Insulin prom inh) | ROMK retest 0.0472
CC[N+](CC)(CC)C/C(N)=N/O	none (no result: Insulin prom inh)
Cc1ccc(OCC(=O)Nc2cccc(-c3nnc(-c4ccccc4)o3)c2)cc1	none (no result: ROMK mod, Insulin prom inh) | ROMK retest inactive
COc1ccc(NC(=S)NCCCCCC(=O)C[N+](=O)[O-])cc1	ROMK mod 1.1 (no result: bCat KO growth, PTEN del growth, Insulin prom inh) | ROMK retest inactive
CCCCCN(C(=O)CN1CCC(Cc2ccccc2)CC1)c1c(N)n(CCCC)c(=O)[nH]c1=O	ROMK mod -3.22 (no result: bCat KO growth, PTEN del growth, Insulin prom inh) | ROMK retest 0.0609
CCn1c(=O)c(=O)[nH]c2cc(C(=O)NC3CCCc4ccccc43)ccc21 (centres undefined)	ROMK mod 3.2 | ROMK retest inactive
CN(C)C(=O)c1sccc1Oc1ccc(F)cc1[N+](=O)[O-]	none (no result: bCat KO growth, PTEN del growth) | ROMK retest inactive
CCC(NC(=O)C1(C)CC1(Br)Br)c1ccc(C)cc1 (centres undefined)	none (no result: ROMK mod)
Cc1ccc(NC(=O)CCN2CCN(C/C=C/c3ccccc3)CC2)cc1C	L major viab 87.1, ROMK mod -3.11 | ROMK retest 0.0477
CCOC(=O)c1ccc2[nH]c3c(c2c1)CCCCC3=O	none (no result: ROMK mod) | ROMK retest inactive
CCOc1ccc(-c2n[nH]c(C)c2Oc2ccccc2OC)c(O)c1	none
CN(C)c1ccc(C2CC(=O)C=C(Nc3ccccc3N)C2)cc1 (centres undefined)	none (no result: L major viab, bCat KO growth, ROMK mod, PTEN del growth, Insulin prom inh)
O=S1(=O)CCC(NC(=S)SCCOc2ccccc2)C1 (centres undefined)	L major viab 92.2, ROMK mod -4.99 (no result: bCat KO growth, PTEN del growth, Insulin prom inh) | ROMK retest 0.068
N#C/C(=C\c1cccc(Oc2ccccc2)c1)C(=O)N1CCOCC1	ROMK mod -7 (no result: bCat KO growth, PTEN del growth, Insulin prom inh) | ROMK retest 0.036
CCCCN=c1scc(-c2ccc3c(c2)NC(=O)CO3)n1N=C1CCCC1	none
NS(=O)(=O)c1ccc(NC(=O)c2ccc(CNS(=O)(=O)c3cc(C(F)(F)F)ccc3Cl)cc2)cc1	none (no result: bCat KO growth, PTEN del growth, Insulin prom inh)
Cc1ccc2cc(CN(CC3CCCO3)C(=S)NCc3ccco3)c(=O)[nH]c2c1C (centres undefined)	none (no result: ROMK mod) | ROMK retest inactive
COc1cc(/C=C/C(=O)OCC(=O)NC2CC2)cc(S(=O)(=O)N2CCc3ccccc32)c1OC	ROMK mod -17.7 (no result: bCat KO growth, PTEN del growth) | ROMK retest inactive
O=C(N/N=C/c1ccccc1)c1ccc(CN2C(=O)c3cccc4cccc2c34)cc1	none
CC(=O)C1=C(c2ccc(Br)cc2)C(=O)c2ccccc2C1=O	L major viab 100.4, bCat KO growth 1.6, ROMK mod -4.67, PTEN del growth 1.4 | ROMK retest 0.0524
CCCCNC(=O)C1CCN(S(=O)(=O)c2c(C)noc2/C=C\c2ccc(OC)cc2)CC1	none (no result: ROMK mod, Insulin prom inh) | ROMK retest inactive
CCn1c(SCC(=O)N2CCN(c3ccc(F)cc3)CC2)nnc1-c1ccncc1	none
Cn1c(Cl)cnc1C(O)(c1ccccc1)c1ccccc1	none (no result: L major viab, bCat KO growth, ROMK mod, PTEN del growth, Insulin prom inh)
Cc1nn(C(C)C(=O)NCc2ccco2)c(C)c1[N+](=O)[O-] (centres undefined)	none (no result: bCat KO growth, ROMK mod, PTEN del growth, Insulin prom inh) | ROMK retest inactive
Cc1ccc(S(=O)(=O)N(C)CCCC(=O)n2nc(C)cc2C)cc1	none
Cc1c(Nc2cc(Cl)c3nonc3c2[N+](=O)[O-])c(=O)n(-c2ccccc2)n1C	L major viab 79, ROMK mod -4.4, Insulin prom inh 100 (no result: bCat KO growth, PTEN del growth) | ROMK retest 0.04
N=c1n(Cc2ccccc2)c2ccccc2n1CC(O)c1ccco1 (centres undefined)	L major viab 89.3, ROMK mod -2.47 | ROMK retest 0.0611
O=C(c1ccccc1)c1cc(Cl)ccc1N1C(=O)C=CC1=O	ROMK mod -2.7 (no result: bCat KO growth, PTEN del growth) | ROMK retest 0.062
O=C(N/N=C\c1c(O)ccc2ccccc12)c1ccc(S(=O)(=O)N2CCCCC2)cc1	L major viab 100, ROMK mod -3.8 | ROMK retest 0.051
O=C1/C(=C/c2ccccc2)Nc2ccccc21	none (no result: ROMK mod) | ROMK retest 0.023
O=C(CSc1nc2ccccc2o1)N1CCN(S(=O)(=O)c2ccc3ccccc3c2)CC1	ROMK mod -3.6 (no result: Insulin prom inh) | ROMK retest inactive
O=C(Nc1cccc(Cl)c1)N1CCN(C/C=C/c2ccccc2)CC1	ROMK mod -3.58 | ROMK retest inconclusive
CCCCN(C)C(=O)C1CCN(Cc2ccc(OCc3ccccc3)cc2)CC1	L major viab 61, ROMK mod -4.4 | ROMK retest 0.061
O=C(Nc1nc(-c2cccs2)c(C(=O)C(F)(F)F)s1)c1ccccc1	ROMK mod -6.5 | ROMK retest 0.054
CC1(C)CC(=O)C(C=NCCCn2ccnc2)=C(O)C1	none (no result: ROMK mod, Insulin prom inh)
N#Cc1cnc(NN)nc1	none (no result: bCat KO growth, PTEN del growth, Insulin prom inh)
COc1ccc(OCC(N)=O)cc1	none (no result: bCat KO growth, ROMK mod, PTEN del growth, Insulin prom inh) | ROMK retest inactive
CCN(CC)C(=O)CCSc1nnc(-c2ccco2)o1	none (no result: bCat KO growth, PTEN del growth, Insulin prom inh) | ROMK retest inactive
CCN(CC)CCNC(=O)c1ccc(Sc2ccc(C)cc2)c(NC(C)=O)c1	none (no result: bCat KO growth, PTEN del growth, Insulin prom inh)
